Results published in article PMC7819943, “Rice protein-binding microarrays: a tool to detect cis-acting elements near promoter regions in rice”.
Over roughly 39,000 sequences, “fluorescence intensity (a.u.)” has its median near 4,300; the highest 2% begin near 39,000. Many of the other results were omitted from the sample, so the highest values are more common in it than they were.

What follows are sequences tested against T1, OsSMF1 (Oryza sativa, UniProt Q6ZLB0 1-436) (assay: protein-binding microarray (RPBM); PBS, 2% BSA, 51.3 ng/ul salmon testes DNA, 50 uM zinc acetate, 200 nM TF, 25 C, 1 h; high values mean tight binding). Details: protein: recombinant; tags: N-terminal polyhistidine and DsRed monomer fusion (pET32a); chain copies: 2; label: CyDye5-dUTP incorporated in the synthesized complementary strand; 3' TTTTT single-stranded linker to array surface; dsDNA, one strand shown.
T1 sequence: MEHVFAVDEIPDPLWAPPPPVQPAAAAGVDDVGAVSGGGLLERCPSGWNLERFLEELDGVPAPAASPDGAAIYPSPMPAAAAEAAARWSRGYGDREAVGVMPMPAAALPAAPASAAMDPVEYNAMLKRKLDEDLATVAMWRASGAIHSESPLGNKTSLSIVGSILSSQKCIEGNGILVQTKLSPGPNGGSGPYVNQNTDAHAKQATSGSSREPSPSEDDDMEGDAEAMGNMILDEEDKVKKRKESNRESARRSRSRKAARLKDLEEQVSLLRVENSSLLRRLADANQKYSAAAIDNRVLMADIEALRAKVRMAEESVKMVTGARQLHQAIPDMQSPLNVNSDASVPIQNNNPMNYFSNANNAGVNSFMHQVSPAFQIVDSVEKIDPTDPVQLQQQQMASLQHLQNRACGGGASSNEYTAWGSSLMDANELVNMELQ
Method in brief: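 An Axon 4000B scanner gave the binding signal as per-feature fluorescence intensity in arbitrary units. This followed washing of a custom Agilent array that had been incubated for 1 h at 25 °C with 200 nM protein in PBS, 2% BSA, salmon testes DNA and 50 µM zinc acetate. The proteins were transcription factors fused at the N-terminus to polyhistidine and DsRed, expressed in E. coli BL21-CodonPlus and purified on Ni–NTA.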

**Q.** How did the binding signal turn out when “GATTAAATGGAAGAGAGAATGAATAATTAAGATTTAAAGACGGAGTCACCTAGTGCAG” was run?
**A.** 27400 fluorescence intensity (a.u.)

**Q.** “AAGAATTAAAGAAGCCTTTATAAGAAGAGAAGGCCAAGCTCGGAGTCACCTAGTGCAG” was tested. Which binding signal did it give?
**A.** 60800 fluorescence intensity (a.u.)

**Q.** For “TTAAAACGCATCAAGATTATAAGAGCCAAGAGAAATTGCACGGAGTCACCTAGTGCAG”, which binding signal is on record?
**A.** 3520 fluorescence intensity (a.u.)

**Q.** Which binding signal does the source give for “TCAAGGACCTCGTCATCCTCTCAGGTAACACACTTTCCCTCGGAGTCACCTAGTGCAG” here?
**A.** 3780 fluorescence intensity (a.u.)

**Q.** With “ACGCCGCTAGTTCTTTTCTCCAGAGCAATCTGGTCAGTTCCGGAGTCACCTAGTGCAG” as the sequence, how does the binding signal read?
**A.** 59900 fluorescence intensity (a.u.)

**Q.** Which binding signal does the source give for “TCCTCTTCTCCTCCGCCGCATCAGCAATCTCTCTTTCTACCGGAGTCACCTAGTGCAG” here?
**A.** 4100 fluorescence intensity (a.u.)

**Q.** For “CTTCGCTCTCTTTTCCATTGCAGAGCCCTCACGCTTCCGCCGGAGTCACCTAGTGCAG”, which binding signal is on record?
**A.** 3570 fluorescence intensity (a.u.)

**Q.** Which binding signal does the source give for “AGAAGAGGTGATGTATAAAACATGTCACGATTTAATATCTCGGAGTCACCTAGTGCAG” here?
**A.** 4070 fluorescence intensity (a.u.)

**Q.** For “TATAAATTAATATGTAGTATATCACTTCATAAGTTTAAATCGGAGTCACCTAGTGCAG”, which binding signal is on record?
**A.** 39300 fluorescence intensity (a.u.)

**Q.** “TTATTATGAAAATATATTTAATTATTGATTTGATGAAACTCGGAGTCACCTAGTGCAG” was tested. Which binding signal did it give?
**A.** 21300 fluorescence intensity (a.u.)

**Q.** “AATTATCATAAAACAACATATTTAAACCATGGTAACATAACGGAGTCACCTAGTGCAG” was tested. Which binding signal did it give?
**A.** 6200 fluorescence intensity (a.u.)

**Q.** Which binding signal does the source give for “GTATATATACACGTATACAAAGTTTATATATGACGTATACCGGAGTCACCTAGTGCAG” here?
**A.** 6040 fluorescence intensity (a.u.)

**Q.** How did the binding signal turn out when “GATATGATTATTTATTTCTTTAAATGAAAATCATGTGTAACGGAGTCACCTAGTGCAG” was run?
**A.** 32500 fluorescence intensity (a.u.)

**Q.** How did the binding signal turn out when “GTGTTTATATAAGTGTTTGCATATGTACTATGTTTTAATACGGAGTCACCTAGTGCAG” was run?
**A.** 3730 fluorescence intensity (a.u.)

**Q.** Which binding signal does the source give for “AACATAATGTTTTAACTTAAACCTTAATAATGAAATTTCTCGGAGTCACCTAGTGCAG” here?
**A.** 3670 fluorescence intensity (a.u.)

**Q.** “AAGAAGTACGTCATATATTCAGTTTTATGTATTATTTTATCGGAGTCACCTAGTGCAG” was tested. Which binding signal did it give?
**A.** 3310 fluorescence intensity (a.u.)

**Q.** With “TTAATACGTATGAATATATAAAGTTTATATATGCATGTACCGGAGTCACCTAGTGCAG” as the sequence, how does the binding signal read?
**A.** 63000 fluorescence intensity (a.u.)

**Q.** How did the binding signal turn out when “ATCTTGATATCTGCAACATAAAATGTAACATCAGATTTAACGGAGTCACCTAGTGCAG” was run?
**A.** 39500 fluorescence intensity (a.u.)

**Q.** Which binding signal does the source give for “AAATAACAAAATTACAAGTTTAACATAAATATGTAATCACCGGAGTCACCTAGTGCAG” here?
**A.** 21200 fluorescence intensity (a.u.)

**Q.** “ATAACCTAATATAAAGTTCGCTCATATGAAAATTTAAACTCGGAGTCACCTAGTGCAG” was tested. Which binding signal did it give?
**A.** 51600 fluorescence intensity (a.u.)

**Q.** “TTCGACACAGTCATACGTGAGTCGGATGGAGTTAGGTCTGCGGAGTCACCTAGTGCAG” was tested. Which binding signal did it give?
**A.** 4150 fluorescence intensity (a.u.)

**Q.** “CTCCTCCCATGCGCCGCCACGTAGGATCGCGCGATCAGATCGGAGTCACCTAGTGCAG” was tested. Which binding signal did it give?
**A.** 10300 fluorescence intensity (a.u.)

**Q.** Which binding signal does the source give for “AACACGAAAATGAAAGGGAGGGGCTTTCCTTAGCGATTAACGGAGTCACCTAGTGCAG” here?
**A.** 3830 fluorescence intensity (a.u.)

**Q.** Which binding signal does the source give for “TGTAAACTTTTATGATCATTTAGGAGCTCTGGACAGTAATCGGAGTCACCTAGTGCAG” here?
**A.** 18200 fluorescence intensity (a.u.)

**Q.** With “ATGCCATTGATTCAATAGTGAATCATCGTTCTTTCTGGATCGGAGTCACCTAGTGCAG” as the sequence, how does the binding signal read?
**A.** 3550 fluorescence intensity (a.u.)

**Q.** How did the binding signal turn out when “CTATAATTTAAACATGTAAAGTTTACGTGTATATAAATTTCGGAGTCACCTAGTGCAG” was run?
**A.** 3160 fluorescence intensity (a.u.)

**Q.** For “AAATGGATGATAAGTATAATTACTTAGAGCAAGTTTAATACGGAGTCACCTAGTGCAG”, which binding signal is on record?
**A.** 65500 fluorescence intensity (a.u.)

**Q.** For “AAGTTATACTTAAAGTATTATAAATAATAAAGTAAGTCACCGGAGTCACCTAGTGCAG”, which binding signal is on record?
**A.** 34100 fluorescence intensity (a.u.)

**Q.** How did the binding signal turn out when “TTTATTATTAGTTTACGTTTAATACTTCTAATTAGTATAACGGAGTCACCTAGTGCAG” was run?
**A.** 3240 fluorescence intensity (a.u.)

**Q.** “GTATCAAAACATATTCAATCATAGATTTAATGAAAACTAACGGAGTCACCTAGTGCAG” was tested. Which binding signal did it give?
**A.** 3360 fluorescence intensity (a.u.)

**Q.** Which binding signal does the source give for “AGGTAATGTATCATAAAACTATAGATTTAACACTAAATTTCGGAGTCACCTAGTGCAG” here?
**A.** 53000 fluorescence intensity (a.u.)

**Q.** How did the binding signal turn out when “TAGCCAGGAGGGAGGTGGCAAAACAGAATGATGGGAGGGACGGAGTCACCTAGTGCAG” was run?
**A.** 3220 fluorescence intensity (a.u.)

**Q.** With “ACAGTAGCACCGGAAAGCTGCATGTGAAGTCTAGTCAACGCGGAGTCACCTAGTGCAG” as the sequence, how does the binding signal read?
**A.** 4250 fluorescence intensity (a.u.)

**Q.** With “GGGCCAAAACAAAGCCAGCGTGCAACCCTCGACAAAGCACCGGAGTCACCTAGTGCAG” as the sequence, how does the binding signal read?
**A.** 4110 fluorescence intensity (a.u.)

**Q.** “GGCGGTTTTGGATGACGTGGTGCCTACGTGGCTAATTTGACGGAGTCACCTAGTGCAG” was tested. Which binding signal did it give?
**A.** 35600 fluorescence intensity (a.u.)

**Q.** “CATAACAACCACTAAAACATTATGAATATTTTGTACATACCGGAGTCACCTAGTGCAG” was tested. Which binding signal did it give?
**A.** 22800 fluorescence intensity (a.u.)

**Q.** Which binding signal does the source give for “TCCAAGAAAGTGACCAAGCAAATGACGCAAGTGGTGCACGCGGAGTCACCTAGTGCAG” here?
**A.** 40200 fluorescence intensity (a.u.)

**Q.** Which binding signal does the source give for “AACATGAAAGCTCAAGAGCTCGTGCTGACGGCTGAGAATCCGGAGTCACCTAGTGCAG” here?
**A.** 3150 fluorescence intensity (a.u.)

**Q.** “CCAGGCACCGACCTGTAGTTGCATCAGCAAACCATGGCTGCGGAGTCACCTAGTGCAG” was tested. Which binding signal did it give?
**A.** 4690 fluorescence intensity (a.u.)

**Q.** With “TTGTTAACTGCTGATGTGTGACCTGACTGTTAAAAGCTGCCGGAGTCACCTAGTGCAG” as the sequence, how does the binding signal read?
**A.** 9170 fluorescence intensity (a.u.)

**Q.** With “AGTAGGGAAAGTTACAACGCAGCCTAACGTGGGATAGCGGCGGAGTCACCTAGTGCAG” as the sequence, how does the binding signal read?
**A.** 3980 fluorescence intensity (a.u.)

**Q.** Which binding signal does the source give for “GTCACATCATCATGCATTAATAAAATGCCACGTCATCATCCGGAGTCACCTAGTGCAG” here?
**A.** 50000 fluorescence intensity (a.u.)
